In the library only some 2.6% were active in any assay of this set; here they are far more common.
CRFR2-BP antag = antagonists of CRF-BP/CRF-R2 complex, primary screen, cell-based, HEK293, calcium dye fluorescence, uHTS; CRF-induced calcium fluorescence; inhibition, % at 11.8 µM; 350,000 compounds, 0.59% hits; AID 588475, 2011;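 active = inhibition of the ligand-induced calcium signal above about 50% at the single tested concentration, limit read from the data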
IDE inh = human IDE inhibitors in live cells, primary screen, fluorescence polarization, HEK cells, FAbetaB substrate | 320,000 compounds, 0.41% hits | FAbetaB cleavage | Insulin-degrading enzyme (Homo sapiens), P14735 | inhibition, % at 5.59 µM;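 active = percent inhibition above the average of all tested compounds plus 3 SD, set per screening campaign, cut at about 16% in these data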;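 also: IDE supplied by intact live HEK cells; FP after avidin binding of uncleaved biotin substrate so inhibition keeps polarization high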
CRFR2-BP ag = agonists of CRF-BP/CRF-R2 complex, primary screen, cell-based, HEK293, calcium dye fluorescence, uHTS; CRF-binding protein / CRF receptor 2 complex (human); activation, % at 13.2 µM; calcium dye fluorescence (FLIPR); percent of saturating CRF peptide response; 350,000 compounds, 0.46% hits; AID 588473, 2011;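 active = activation of at least 50%, plus an integration ratio under a set limit after plate pattern correction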
Myeloid diff 2 = induction of myeloid progenitor differentiation, primary screen, cell-based, flow cytometry, MLPCN library; ER-HoxA9 myeloid progenitors, lysozyme-GFP differentiation; AID 624256, 2012; 360,000 compounds, 1% hits; calls only at 10 µM;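 active = normalized GFP-positive differentiation at or above the plate's own cutoff, the solvent-only control mean plus 3 SD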;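 also: cells exposed to compound for four days before flow analysis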
TPT1 inhibitor = Candida albicans TPT1 enzyme inhibitors, primary screen, biochemical, fluorescence polarization | tRNA 2'-phosphotransferase TPT1 (Candida albicans SC5314) | recombinant caTPT1, FP RNA substrate dephosphorylation | inhibition, % at 5 µM | 300,000 compounds, 0.81% hits | AID 1962, 2009;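 active = inhibition above the mean of all tested compounds plus 3 SD, set per screening campaign, cut at about 24% in these data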
IDE cell activ = human IDE activators in live cells, primary screen, fluorescence polarization, HEK cells, FAbeta-B substrate | FAbeta-B cleavage; 0% vehicle, 100% cell-free pure enzyme wells | activation, % at 5.96 µM | 340,000 compounds, 0.073% hits | AID 493087, 2011;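 active = activation above the mean of all tested compounds plus 3 SD, set per screening campaign, cut at about 17% in these data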
Myeloid diff CP1 = inducers of myeloid progenitor differentiation, confirmation, cell-based, GFP/Mac1 flow cytometry, cherry pick 01; calls only; shares compounds with Myeloid diff 2; 2,300 compounds, 2% hits; ER-HoxA9 myeloid progenitors, GFP/Mac1 double-positive flow;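 active = share of green or green-and-red cells above 9 and 9% in run 1 or 4 and 3% in run 2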
GFP autofluor = flagged as fluorescent in myeloid differentiation counter-screen. 2,300 compounds, 7.4% hits. ER-HoxA9 myeloid progenitors, no estrogen, GFP autofluorescence flow cytometry; vehicle wells 0%, positive control 100%. fluorescence response, % (concentration not given with the values). AID 651707. shares compounds with Myeloid diff 2;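 active = over 5% cells positive for green fluorescent reporter, or over 2% positive for both it and APC stain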
Of the large screens only hits and unclear results are named; the others gave an inactive call (follow-up assays come after a bar, where shown).

O=C(OCC(=O)c1c[nH]c2ccccc12)c1cccc(S(=O)(=O)N2CCCCCC2)c1	none | Myeloid diff CP1 inactive | GFP autofluor inactive
COc1ccc(-n2nc3ccc(N)cc3n2)cc1Cl	none | Myeloid diff CP1 inactive | GFP autofluor inactive
CC(C)CC1NC(=S)N(Cc2ccccc2)C1=O (stereo not given)	none (no result: Myeloid diff 2)
CC#CCN1c2ccccc2[C@]23C[C@@H](C(=O)OC)N(C(=O)NC4CCCCC4)C2=NC(C(=O)OC)=C(C(=O)OC)[C@H]13	none | Myeloid diff CP1 inactive | GFP autofluor inactive
CCOc1ccc(S(=O)(=O)Nc2ccc(C(=O)N3CCCC3)cc2)cc1	none
COc1ccc(NC(=O)CC(c2ccc(F)cc2)c2ccc(OC)cc2)cc1 (stereo not given)	none
COC(=O)c1cn(NC(=O)c2ccc([N+](=O)[O-])cc2Cl)c(=O)c2ccccc12	Myeloid diff 2 active | Myeloid diff CP1 inactive | GFP autofluor inactive
CS(=O)(=O)N1CCC(C(=O)Nc2cc(Cl)c(Cl)cc2Cl)CC1	none | Myeloid diff CP1 inactive | GFP autofluor inactive
CC1CCc2nc(N)c(C#N)c(-c3cccnc3)c2C1 (stereo not given)	none
Cc1ccc(C)c(C(=O)Cn2ncc(Cl)c(Cl)c2=O)c1	Myeloid diff 2 inconclusive
CCOC(=O)CNC(=O)CSc1nc(C(C)C)nc2c1cnn2-c1ccccc1	none (no result: IDE inh, TPT1 inhibitor, IDE cell activ)
O=C(CCN1CCOCC1)NC1CCCN(Cc2ccccc2F)C1 (stereo not given)	none
CCCOn1nnnc1-c1ccccc1	none | Myeloid diff CP1 inactive | GFP autofluor inactive
O=C(NCc1nnnn1-c1ccc(F)cc1)c1ccc([N+](=O)[O-])o1	Myeloid diff 2 active | Myeloid diff CP1 inactive | GFP autofluor inactive
NC(=O)CCC(NS(=O)(=O)c1ccc(Cl)cc1)C(=O)NCC1CCCCC1 (stereo not given)	none | Myeloid diff CP1 inactive | GFP autofluor inactive
c1ccc(Cn2nnc3c(N4CCCC4)ncnc32)cc1	Myeloid diff 2 active | Myeloid diff CP1 inactive | GFP autofluor inactive
O=C(c1cc2ccccc2[nH]1)N(Cc1cccnc1)CC1CCCN(C2CCCCC2)C1 (stereo not given)	none
CN(Cc1ccc(Cl)c(Cl)c1)C(=O)C1=CC=CN2CCS(=O)(=O)N=C12	Myeloid diff 2 active (no result: TPT1 inhibitor) | Myeloid diff CP1 active | GFP autofluor inactive
COc1ccc(C(O)P(=O)(OCC(C)C)c2ccc(N(C)C)cc2)c(OC)c1 (stereo not given)	none

Screens (PubChem)
